Measured values published in PubChem BioAssay (NCATS).
Results filed as inconclusive are left out. The source made the active and inactive calls. Calls follow the shape of the dose curve; as a rule, active = well fitted inhibition curve with a large enough effect; inconclusive = small, poorly fitted or top-dose-only effect; inactive = flat fitted curve, though single readings scatter. Where a SMILES comes first, the peptide text is derived from it. [ ]: non-standard residue; d: D form.

System: NIH3T3
Assay: qHTS assay to identify novel small-molecules to repurpose for Merkel cell carcinoma treatment (AID 1296009); also: nearly all actives have a fitted effect of over 60% in size
Conditions: MCC and control cell lines, CellTiter-Glo viability, 72 h; at 44.8 µM (top of the series) unless noted
Description: MCC is a rare and aggressive neuroendocrine skin cancer with limited treatment options. Approximately 80% of MCCs have the Merkel cell polyomavirus (MCPyV) DNA integrated into the host genome (virus-positive: VP-MCC) and viral oncogenes drive oncogenesis. The remaining MCCs are virus-negative (VN-MCC) and are caused by UV mutagenesis. To identify novel treatments for VP-MCC and/or VN-MCC we screened three VP-MCC cell lines (WAGA, MKL-1, MKL-2), three VN-MCC cell lines (MCC-13, MCC-26, UISO), and four immortalized, non-transformed control cell lines (HaCaT, HEK293T, CRL7250, NIH-3T3) against ~2,400 compounds in the NCGC Pharmaceutical Collection (NPC) and ~1,900 compounds in the Mechanism Interrogation PlatE (MiPE). Using cell viability as a readout (CellTiter-Glo assay) we found both overlapping and distinct drugs that can be repurposed for the treatment of VP-MCC and VN-MCC.
A high-throughput screen was conducted in 1536-well white flat bottom plates (Corning) on a Kalypsys robotic system. Cell lines WAGA, MKL-1, MKL-2, MCC-13, MCC-26, UISO, HaCaT, HEK293T, CRL7250, and NIH-3T3 were screened against 2 small molecule annotated drug libraries NPC and MIPE in dose response (8 and 11 pt. respectively) measuring cell viability after 72 hours of incubation. […] A 1,536 pintool (Kalypsys) was used to transfer 23 nL of compound in DMSO to the 1,536-well assay plates. After 72 hr incubation at 37 degree celsius, 2.5 uL of CellTiter-Glo (Promega) was dispensed into each well using a BiorapTR. Plates were incubated at room temperature for 10 min, transferred to a ViewLux (PerkinElmer) and the luminescence was recorded using an exposure time of 2 seconds. Relative luminescence units (RLUs) were normalized to in-plate controls (no cells as a positive (cytotoxicity) control, DMSO as negative control) and the normalized data was processed using NCATS in-house software.

| SMILES | outcome |
| --- | --- |
| CC(=O)N(O)CCCCCN1C(=O)CCC1=O | inactive |
| COC1C=C([C@@H]2CC=C3[C@@]4(C)C(CC[C@]32C)[C@@]2(C)C=CC(=O)C(C)(C)C2C[C@H]4OC(C)=O)C(=O)O1 (stereo not given in full) | inactive [at 17.4 µM] |
| COC(=O)c1ccc(O[C@@H]2O[C@H](CO)[C@@H](O)[C@H](O)[C@H]2O)c(OC)c1 | inactive |
| CC(=O)N[C@H](Cc1ccc(O)cc1)C(=O)N[C@H](CCCN=C(N)N)C(=O)N[C@H](Cc1ccccc1)C(N)=O (Ac-[dY]-[dR]-[dF]-NH2) | inactive |
| CC(C#N)C(C)O[C@@H]1O[C@H](CO)[C@@H](O)[C@H](O)[C@H]1O (stereo not given in full) | inactive |
| CC1CCC(=O)CC(O)C(O)CC(=O)O1 (stereo not given) | inactive |
| C=C1C2=CC(O)C(C)C1(C)CC/C(C)=C/CCC1(C)OC1C2=O (stereo not given) | inactive |
| CC(=O)[C@@H]1CC[C@]2(C(=O)O)CC[C@]3(C)C(CCC4[C@@]5(C)CC[C@H](O)C(C)(C)C5CC[C@]43C)C12 (stereo not given in full) | inactive [at 17.4 µM] |
| N#CC1C(=O)Nc2scc(-c3ccc(-c4ccccc4O)cc3)c2C1=O (stereo not given) | inactive |
| FC(F)(F)c1cc(C(F)(F)F)c2ccc3nc(-c4nnco4)cn3c2n1 | inactive |
| C[C@H]1CN(C[C@H](Cc2ccccc2)C(=O)NCC(=O)O)CC[C@@]1(C)c1cccc(O)c1 | inactive |
| CC1CCC2C(C(=O)O)=CC3CC(C)(C)CC132 (stereo not given) | inactive |
| COc1ccc([C@@H]2N[C@H](C(=O)O)Cc3c2[nH]c2ccccc32)cc1CN1CCN(c2ccccc2F)CC1 | inactive |
| N[C@H]1C[C@H]1c1ccc(-c2cccc(O)c2)cc1 | inactive |
| C=CC1C(O[C@@H]2O[C@H](CO)[C@@H](O)[C@H](O)[C@H]2O)OC=C(C(=O)OC)C1Cc1nccc2c1[nH]c1ccccc12 (stereo not given in full) | inactive [at 17.4 µM] |
| CC1(C)CCCC2(C)C(CO)C3CCC2C31 (stereo not given) | inactive |
| C[C@@H]1CC[C@]2(C(=O)O[C@@H]3O[C@H](CO)[C@@H](O)[C@H](O)[C@H]3O)CC[C@]3(C)C(=CCC4[C@@]5(C)C[C@@H](O)[C@H](O)C(C)(C)C5CC[C@]43C)C2[C@]1(C)O (stereo not given in full) | inactive [at 17.4 µM] |
| C#C[C@]1(O)CC[C@H]2[C@@H]3CCC4=C/C(=N/O)CC[C@@H]4[C@H]3CC[C@@]21CC | inactive |
| CC1(C)CC[C@]2(C(=O)O[C@@H]3O[C@H](CO)[C@@H](O)[C@H](O)[C@H]3O)CC[C@]3(C)C(=CCC4[C@@]5(C)C[C@@H](O)[C@H](O)C(CO)(CO)C5CC[C@]43C)C2[C@@H]1O (stereo not given in full) | inactive [at 17.4 µM] |
| Cc1onc(-c2ccccc2)c1C(=O)N[C@@H]1C(=O)N2[C@@H]1SC(C)(C)[C@@H]2C(=O)O | inactive |

| SMILES | outcome |
| --- | --- |
| O=C(NC[C@H](O)CN1CCc2ccccc2C1)c1cc(NC2COC2)ncn1 | inactive |
| C=C1CC[C@@H]2[C@](C)(CO[C@@H]3O[C@H](CO)[C@@H](O)[C@H](O)[C@H]3O)CCC[C@@]2(C)[C@@H]1CCC1=CCOC1=O | inactive [at 17.4 µM] |
| Cc1cc(N2CCCCC2)nc2ccccc12 | inactive |
| COc1cc2c(cc1OC)CN(C(=O)[C@@H](NCc1ccncc1)C(C)(C)C)CC2 | inactive |
| CC1CC(=O)C2=C(O1)OC1(C)CCC3C(C)(C)C=CC(=O)C3(C)C1C2 (stereo not given) | inactive |
| O=C(O)c1cnn(-c2nc3cc(OC(F)(F)F)c(Cl)cc3[nH]2)c1 | inactive |
| O=C(O)c1ccc(CCCc2ccc(OCCc3ccc(F)cc3)cc2)o1 | inactive |
| CC1OC(OC2C(C)OC(OC3C(OC(=O)/C=C/c4ccc(O)cc4)C(CO)OC(OC4(COC(=O)/C=C/c5ccc(O)cc5)OC(CO)C(O)C4O)C3OC3OCC(O)(CO)C3O)C(O)C2O)C(O)C(O)C1O (stereo not given) | inactive [at 9.27 µM] |
| CC1(CO)CC2C(O)C(=O)C3(CO)CC3(C)C2C1 (stereo not given) | inactive |
| C=C1C(=O)OC2CC(C)=C(C(C)CCCO[C@@H]3O[C@H](CO)[C@@H](O)[C@H](O)[C@H]3O)C(O)C12 (stereo not given in full) | inactive [at 17.4 µM] |
| COc1cc(NC(=O)c2ccccn2)ccc1Cl | inactive |
| CCC[C@@H]1C[C@@H](C(=O)N[C@@H]([C@H]2O[C@H](SC)[C@H](OP(=O)(O)O)[C@@H](O)[C@H]2O)[C@H](C)Cl)N(C)C1 | inactive [at 17.4 µM] |
| CC(C)C1=CC2=CCC3[C@](C)(CCC[C@@]3(C)C(=O)O)C2CC1O (stereo not given in full) | inactive |
| NS(=O)(=O)NCCNc1nonc1C(=Nc1ccc(F)c(Br)c1)NO | inactive |
| O=C1N(CC2CCCCN2)CCN1c1ccccc1 (stereo not given) | inactive |
| O=C1Nc2ccc(O)cc2O[C@H]1O[C@@H]1O[C@H](CO)[C@@H](O)[C@H](O)[C@H]1O | inactive |
| CC1=CCC2C(C)(CO)CCCC2(CO)C1CO (stereo not given) | inactive |
| COCC(=O)N1CCc2cc(-c3csc(NC(=O)c4cc(OC)cc(OC)c4)n3)ccc21 | inactive |
| COc1cc(CCc2ccccc2)c(C(=O)O)c2c1CC(C(C)(C)O)O2 (stereo not given) | inactive |
| CC1(C(=O)O)CCCC2(C)C1CCC13CC(CCC21)C1(CO)OC31 (stereo not given) | inactive |
